In PubChem BioAssay:
For some of these results: Entries with a potency or affinity are not part of this list. Active and inactive are the calls of the source. Unless noted, no rule for the calls is given here.

Columns and labels:
[1] = antimalarial activity against Dd2 strain (AID 2302;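 active = growth inhibition above 50% at the single 2 µM test dose, taken to imply half-maximal potency below 2 µM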;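 also: 0% = DMSO untreated growth and 100% = chloroquine plus artemisinin killed control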); conditions: P. falciparum Dd2 in RBCs, LDH growth readout, 72 h; at 2 µM; hits give high values
[2] = HepG2 cytotoxicity, primary screen, cytotoxicity control for P. falciparum antimalarial project, cell-based, ATP luminescence (AID 2303;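 active = inhibition above 50%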;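 also: 0% = DMSO wells and 100% = digitonin-killed cells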); conditions: HepG2 viability, 24-48 h, at 10 µM, hits give high values
[3] = target: L-lactate dehydrogenase (Plasmodium falciparum (isolate CDC / Honduras)) (UniProt Q27743); experiment: PfLDH activity inhibition – cell lysate, 3D7 strain, counter-screen for P. falciparum growth inhibition project (AID 2304);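 also: 0% = vehicle and 100% = reference inhibitor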; conditions: P. falciparum 3D7 crude extract, LDH APAD/NBT absorbance; at 2 µM; hits give high values
L-lactate dehydrogenase (Plasmodium falciparum (isolate CDC / Honduras)), sequence (Q27743 whole entry, looked up): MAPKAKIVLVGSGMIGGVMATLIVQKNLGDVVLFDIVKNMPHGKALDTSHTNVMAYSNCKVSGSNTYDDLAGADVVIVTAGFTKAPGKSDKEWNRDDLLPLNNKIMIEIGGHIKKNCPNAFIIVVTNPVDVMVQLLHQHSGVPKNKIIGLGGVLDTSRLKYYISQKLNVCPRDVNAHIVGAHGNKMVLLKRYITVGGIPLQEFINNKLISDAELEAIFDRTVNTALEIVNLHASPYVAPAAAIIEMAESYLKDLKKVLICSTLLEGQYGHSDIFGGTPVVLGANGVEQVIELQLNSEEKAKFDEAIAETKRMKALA

[4] = inhibition of 3D7 malaria parasite growth – strain 3D7 (AID 2306);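 also: 0% = DMSO wells and 100% = chloroquine plus artemisinin control wells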; conditions: P. falciparum 3D7 erythrocytic growth, LDH absorbance, 72 h; at 2 µM; hits give high values
[5] = target: Calcium-dependent protein kinase 1 (Plasmodium falciparum (isolate 3D7)) (UniProt P62344); experiment: PfCDPK1 kinase inhibitors, biochemical, TCAMS library (AID 1159585; cut-off not given, nearly all actives have IC50 up to about 0.98 µM;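 also: inhibitors leave more ATP so luminescence rises with inhibition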); conditions: recombinant PfCDPK1, Kinase-Glo ATP depletion luminescence
Calcium-dependent protein kinase 1 (Plasmodium falciparum (isolate 3D7)), sequence (P62344 whole entry, looked up): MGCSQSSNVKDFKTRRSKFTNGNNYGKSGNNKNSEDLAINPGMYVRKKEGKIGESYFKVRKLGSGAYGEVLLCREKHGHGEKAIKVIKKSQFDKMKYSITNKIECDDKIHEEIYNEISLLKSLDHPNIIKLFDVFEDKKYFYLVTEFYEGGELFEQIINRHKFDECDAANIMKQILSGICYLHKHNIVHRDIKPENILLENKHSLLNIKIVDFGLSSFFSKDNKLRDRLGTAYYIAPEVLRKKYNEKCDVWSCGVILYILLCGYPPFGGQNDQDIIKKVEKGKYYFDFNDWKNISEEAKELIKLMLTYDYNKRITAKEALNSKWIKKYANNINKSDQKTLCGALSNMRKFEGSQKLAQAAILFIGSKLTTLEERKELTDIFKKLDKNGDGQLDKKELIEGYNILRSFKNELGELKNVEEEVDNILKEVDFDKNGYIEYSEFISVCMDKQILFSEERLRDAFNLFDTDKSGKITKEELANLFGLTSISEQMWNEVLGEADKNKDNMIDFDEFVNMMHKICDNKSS

[6] = target: Plasmodium falciparum protein kinase 6 (PK6, PF3D7_1337100) (UniProt Q8IDW1); experiment: PfPK6 kinase inhibitors, biochemical, TCAMS library (AID 1159586); conditions: recombinant PfPK6, Kinase-Glo ATP depletion luminescence
Plasmodium falciparum protein kinase 6 (PK6, PF3D7_1337100), sequence (Q8IDW1 1-305): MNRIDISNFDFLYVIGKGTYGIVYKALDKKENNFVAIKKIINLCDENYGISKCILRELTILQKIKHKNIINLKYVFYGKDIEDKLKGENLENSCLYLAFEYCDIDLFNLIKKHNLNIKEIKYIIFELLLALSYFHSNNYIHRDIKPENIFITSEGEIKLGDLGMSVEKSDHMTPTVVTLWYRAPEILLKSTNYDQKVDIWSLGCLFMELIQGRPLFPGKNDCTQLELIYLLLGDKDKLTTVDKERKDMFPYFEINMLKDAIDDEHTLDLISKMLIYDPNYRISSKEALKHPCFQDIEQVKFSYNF

[7] = target: Protein kinase 7 (PK7), Plasmodium falciparum 3D7 (PF3D7_0213400) (UniProt Q7YTF7); experiment: inhibition of Plasmodium PK7 catalytic activity – biochemical, TCAMS antimalarial set, Kinase-Glo luminescence (AID 1159587); conditions: recombinant PfPK7, Kinase-Glo ATP depletion luminescence
Protein kinase 7 (PK7), Plasmodium falciparum 3D7 (PF3D7_0213400), sequence (Q7YTF7 1-343): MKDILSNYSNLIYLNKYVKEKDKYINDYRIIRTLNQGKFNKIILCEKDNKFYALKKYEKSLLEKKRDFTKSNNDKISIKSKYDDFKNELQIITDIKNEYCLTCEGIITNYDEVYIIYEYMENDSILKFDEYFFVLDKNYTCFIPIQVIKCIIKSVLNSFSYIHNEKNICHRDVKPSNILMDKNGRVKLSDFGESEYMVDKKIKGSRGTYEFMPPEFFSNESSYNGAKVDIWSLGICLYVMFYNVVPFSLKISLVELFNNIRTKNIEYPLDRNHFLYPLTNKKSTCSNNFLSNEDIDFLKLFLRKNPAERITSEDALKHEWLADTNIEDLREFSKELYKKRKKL

[8] = target: Calcium-dependent protein kinase 4 (Plasmodium falciparum (isolate 3D7)) (UniProt Q8IBS5); experiment: PfCDPK4 kinase inhibitors, biochemical, TCAMS library (AID 1159588; cut-off not given, nearly all actives have IC50 up to about 0.91 µM); conditions: recombinant PfCDPK4, Kinase-Glo ATP depletion luminescence
Calcium-dependent protein kinase 4 (Plasmodium falciparum (isolate 3D7)), sequence (Q8IBS5 whole entry, looked up): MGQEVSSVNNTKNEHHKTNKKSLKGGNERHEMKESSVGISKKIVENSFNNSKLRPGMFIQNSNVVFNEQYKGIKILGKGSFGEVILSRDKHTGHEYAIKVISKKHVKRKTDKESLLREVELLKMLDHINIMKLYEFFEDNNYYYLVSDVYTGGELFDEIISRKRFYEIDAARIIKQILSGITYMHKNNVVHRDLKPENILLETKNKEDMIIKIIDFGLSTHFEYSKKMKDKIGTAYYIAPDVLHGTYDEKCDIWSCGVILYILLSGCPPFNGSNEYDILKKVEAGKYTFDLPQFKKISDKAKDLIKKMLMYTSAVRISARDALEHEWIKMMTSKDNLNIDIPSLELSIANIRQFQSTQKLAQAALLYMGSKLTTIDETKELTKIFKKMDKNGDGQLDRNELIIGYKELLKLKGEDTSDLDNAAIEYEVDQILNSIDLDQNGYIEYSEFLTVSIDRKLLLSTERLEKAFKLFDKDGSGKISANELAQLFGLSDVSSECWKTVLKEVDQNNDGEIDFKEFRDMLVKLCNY

Oc1cccc2ccc(Nc3ccccn3)nc12
active: growth inhibition [1] 93% | inhibition [2] 72% | growth inhibition [4] 99%
inactive: inhibition [3] 3% | outcome [5] | outcome [6] | outcome [7] | outcome [8]

CC(C)(C)OC(=O)n1cc(C2CCN(CCCC34CCCc5cccc(c53)NC4=O)CC2)c2ccncc21 (stereo not given)
active: growth inhibition [4] 92%
inactive: growth inhibition [1] -2% | inhibition [2] 20% | inhibition [3] -5% | outcome [5] | outcome [6] | outcome [7] | outcome [8]

O=C(Nc1ccccc1F)NC1CCN(c2ccnc(Nc3ccc(F)cc3)n2)C1 (stereo not given)
inactive: inhibition [2] 0% | inhibition [3] -7% | outcome [5] | outcome [6] | outcome [7] | outcome [8]
active: growth inhibition [1] 74% | growth inhibition [4] 95%

O=C(/C=C/c1ccc(Cl)c(Cl)c1)N1CCC(NCc2c[nH]c3ccccc23)CC1
inactive: growth inhibition [1] 4% | inhibition [2] 36% | inhibition [3] -2% | outcome [5] | outcome [6] | outcome [7] | outcome [8]
active: growth inhibition [4] 94%

COc1ccc2nc(C)cc(NCc3cccc4ccccc34)c2c1
inactive: inhibition [2] 28% | inhibition [3] -7% | outcome [5] | outcome [6] | outcome [7] | outcome [8]
active: growth inhibition [1] 72% | growth inhibition [4] 102%

CCC(C)CC(=O)Nc1ccc(OC)c(S(=O)(=O)N[C@@H]2CCN(C#N)C2)c1 (stereo not given in full)
active: growth inhibition [1] 77% | growth inhibition [4] 94%
inactive: inhibition [2] 16% | inhibition [3] 0% | outcome [5] | outcome [6] | outcome [7] | outcome [8]

CN(C)CC(=O)NCC(NCCCNc1cc(=O)c2ccccc2[nH]1)c1cc(Br)cc(Br)c1 (stereo not given)
active: growth inhibition [4] 98%
inactive: growth inhibition [1] 2% | inhibition [2] 6% | inhibition [3] 1% | outcome [5] | outcome [6] | outcome [7] | outcome [8]

N#Cc1cc(C(=O)c2cc(Br)ccc2O)cn(-c2cc(Cl)cc(Cl)c2)c1=O
active: growth inhibition [4] 98%
inactive: growth inhibition [1] 35% | inhibition [2] 42% | inhibition [3] -5% | outcome [5] | outcome [6] | outcome [7] | outcome [8]

N#Cc1ccc2c(c1)CCN(CCC1CCC(NC(=O)/C=C/c3ccc(Cl)c(Cl)c3)CC1)CC2 (stereo not given)
active: growth inhibition [1] 51% | growth inhibition [4] 100%
inactive: inhibition [2] 31% | inhibition [3] -11% | outcome [5] | outcome [6] | outcome [7] | outcome [8]

COc1ccccc1/C=C/C(=O)NCCC1CCN(CCCCCNC(=O)/C=C/c2ccc(Cl)c(Cl)c2)CC1
inactive: growth inhibition [1] 0% | inhibition [2] 34% | inhibition [3] -4% | outcome [5] | outcome [6] | outcome [7] | outcome [8]
active: growth inhibition [4] 94%

O=C(NC1CCN(Cc2ccccc2O)C1)c1ccc(-c2ccccc2)cc1 (stereo not given)
inactive: growth inhibition [1] 25% | inhibition [2] -5% | inhibition [3] 4% | outcome [5] | outcome [6] | outcome [7] | outcome [8]
active: growth inhibition [4] 99%

CCOC(=O)c1ccc(NC(=O)Nc2ccc(-c3ccc(-c4nc5c(C)cccc5[nH]4)s3)cc2)cc1
active: growth inhibition [1] 100% | inhibition [2] 60% | growth inhibition [4] 101%
inactive: inhibition [3] -4% | outcome [5] | outcome [6] | outcome [7] | outcome [8]

Cc1cccc(NC(=O)NCc2ccccc2)n1
inactive: growth inhibition [1] 2% | inhibition [2] 14% | inhibition [3] -2% | outcome [5] | outcome [6] | outcome [7] | outcome [8]
active: growth inhibition [4] 97%

CCc1cn(C)c2c(N3CCCC3=O)cc(C(=O)N[C@@H](Cc3ccccc3)[C@H](O)CNC(C)(C)CCCC(C)C)cc12
active: growth inhibition [1] 98% | growth inhibition [4] 97%
inactive: inhibition [2] 15% | inhibition [3] -4% | outcome [5] | outcome [6] | outcome [7] | outcome [8]

N#Cc1ccc2c(c1)CCN(CCC1CCC(NC(=O)/C=C/c3ccc4[nH]ccc4c3)CC1)CC2 (stereo not given)
inactive: growth inhibition [1] 27% | inhibition [2] 2% | inhibition [3] 2% | outcome [5] | outcome [6] | outcome [7] | outcome [8]
active: growth inhibition [4] 93%

COc1ccc2nccc([C@@H](O)CN3CCC(NCc4[nH]c5ccccc5c4F)CC3)c2c1
active: growth inhibition [1] 61% | growth inhibition [4] 102%
inactive: inhibition [2] 19% | inhibition [3] 3% | outcome [5] | outcome [6] | outcome [7] | outcome [8]

O=C(Nc1cc(F)cc(-c2cccnc2)c1)c1ccc2c(=O)n(Cc3ccccc3)cnc2c1
active: growth inhibition [4] 98%
inactive: growth inhibition [1] 11% | inhibition [2] 7% | inhibition [3] 2% | outcome [5] | outcome [6] | outcome [7] | outcome [8]

O=C(NC1CCN(Cc2ccccc2)CC1)c1ccc(-c2nc3cc(Cl)c(F)cc3[nH]2)s1
inactive: inhibition [2] 28% | inhibition [3] 3% | outcome [5] | outcome [6] | outcome [7] | outcome [8]
active: growth inhibition [1] 99% | growth inhibition [4] 101%

COc1ccc(CCNC(=O)c2cc(C)ccc2O)cc1-c1ccc(C(C)(C)C)cc1
inactive: inhibition [2] 1% | inhibition [3] -6% | outcome [5] | outcome [6] | outcome [7] | outcome [8]
active: growth inhibition [1] 94% | growth inhibition [4] 97%

COc1ccc2cc(CNCCCCCCNCc3ccc4cc(OC)ccc4c3)ccc2c1
inactive: inhibition [3] -6% | outcome [5] | outcome [6] | outcome [7] | outcome [8]
active: growth inhibition [1] 92% | inhibition [2] 100% | growth inhibition [4] 100%
